Records with an inconclusive call do not appear. Entries that show only a call come without a potency. The source made the active and inactive calls. Unless noted, calls come from the whole dose curve.
Potency is the fitted concentration of half-maximal effect.

Chain of Nucleoprotein (Lymphocytic choriomeningitis virus (strain Armstrong)) (P09992 whole entry, looked up): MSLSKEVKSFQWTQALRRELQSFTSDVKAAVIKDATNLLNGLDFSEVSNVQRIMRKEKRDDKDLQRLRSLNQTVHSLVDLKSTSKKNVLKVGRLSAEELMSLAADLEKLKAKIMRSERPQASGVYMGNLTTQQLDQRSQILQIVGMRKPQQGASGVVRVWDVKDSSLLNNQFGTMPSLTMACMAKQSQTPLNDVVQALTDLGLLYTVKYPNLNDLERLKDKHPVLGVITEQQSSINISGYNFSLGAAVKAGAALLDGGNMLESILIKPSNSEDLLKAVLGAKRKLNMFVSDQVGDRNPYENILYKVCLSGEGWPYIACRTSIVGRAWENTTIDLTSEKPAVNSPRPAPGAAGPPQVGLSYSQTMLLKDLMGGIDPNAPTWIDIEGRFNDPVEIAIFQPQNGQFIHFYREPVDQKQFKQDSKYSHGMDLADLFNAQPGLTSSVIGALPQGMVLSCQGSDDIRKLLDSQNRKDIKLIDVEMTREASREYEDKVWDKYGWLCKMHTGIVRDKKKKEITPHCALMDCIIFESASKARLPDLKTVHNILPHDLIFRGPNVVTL

Tested on in one experiment: not listed separately
Put plainly: qHTS for Inhibitors of the Functional Ribonucleoprotein Complex (vRNP) of Lymphocytic Choriomeningitis Arenaviruses (LCMV): Viability assay - alamar blue signal for LCMV Primary Screen (AID 1347085; calls by dose curve; tested in HEK293 reporter line; note: nearly all actives have a fitted effect of over 80% in size). The conditions noted are these: alamar blue viability counter-screen, LCMV vRNP screen cells; series mostly up to 57.5 µM.
Turning to `CCN(CC)CCNC(=O)c1c(C)[nH]c(C=C2C(=O)Nc3ccc(F)cc32)c1C`, the Potency is 49.8 µM (active).

Regarding `CC[C@H](C)/C=C(C)/C=C/C1=CC2=CC(=O)[C@]3(C)OC(=O)[C@@H](C(C)=O)[C@@H]3C2=CO1`, the Potency entry was “inactive”.

With `C/C=C/C=C/CO`, the Potency entry is “inactive”.

As for `CC1CCC[C@H](O)CCCCCc2cc(O)cc(O)c2C(=O)O1` (stereo not given in full), the Potency result is “inactive”.

As to `CCCC1CCC(=O)O1` (stereo not given), the Potency result was “inactive”.

For `C=C(C)[C@]12C[C@@H](C)[C@@]34O[C@](Cc5ccccc5)(O[C@@H]1[C@@H]3C=C(COC(=O)Cc1ccc(O)c(OC)c1)C[C@]1(O)C(=O)C(C)=C[C@@H]41)O2`, the Potency result was “inactive”.

For the compound `CCCCC[C@H](O)/C=C/C=C/C/C=C\CCCC(=O)O`, the activity change, negative = lower viability is 9.71% [at 0.757 µM] (inactive).

Consider `COc1cc2c(cc1O)C(Cc1ccc(O)cc1)NCC2` (stereo not given), for which the Potency entry was “inactive”.

Regarding `COC(=O)c1ccc2c(c1O)C(=O)c1ccccc1C2=O`, the Potency result is “inactive”.

For the compound `C/C=C(/C)C(=O)O[C@@H]([C@H](O)c1cc2ccc(=O)oc2cc1OC)C(C)(C)O[C@@H]1O[C@H](CO)[C@@H](O)[C@H](O)[C@H]1O`, the Potency result is “inactive”.

With `CC(C)C1Oc2cc3oc(=O)ccc3cc2C1=O` (stereo not given), the Potency entry is “inactive”.

Turning to `CC1=CCC2C(C1)C2(C)C` (stereo not given), the Potency entry is “inactive”.

For the compound `COc1ccc([C@@]23Oc4cc(OC)cc(OC)c4[C@]2(O)[C@H](O)[C@H](C(=O)N(C)C)[C@H]3c2ccccc2)cc1`, the Potency result is “inactive”.

As to `Cc1c(-c2cccc3c(CCCOc4cccc5ccccc45)c(C(=O)O)n(Cc4cccnc4)c23)c(COc2ccc(N3CCN([S+](=O)([O-])N(C)C)CC3)cc2)nn1C`, the Potency result was “inactive”.

For the compound `C=C(C=O)C[C@@H]1C[C@H](O)C2OC3C[C@]4(C)OC5/C=C\CC6OC7C(CC=CCC6OC5CCCC4OC3CC2O1)OC1CC2OC3CC(=O)OC3C[C@@H](C)C[C@@]2(C)OC1C[C@@H]7C` (stereo not given in full), the Potency entry is “inactive”.

Turning to `CC1(C)CCC[C@@](C)([C@H]2CC[C@]3(C)[C@@H]2[C@H](O)C[C@@H]2[C@@]4(C)CC[C@H](O)C(C)(C)[C@@H]4CC[C@]23C)O1`, the Potency result was “inactive”.

As to `COc1c(C)c2c(c(O)c1CC=C(C)CCC(=O)O)C(=O)OC2`, the Potency is 13.7 µM (active).

With `COc1cc2c(cc1CC=C(C)C)C(=O)C[C@@H](c1ccc(O)cc1)O2`, the Potency entry is “inactive”.

Turning to `NCCC(=O)O`, the Potency entry is “inactive”.

`Cc1cnnc2ccccc12`: the Potency entry was “inactive”.

Take `CCOc1c2ccoc2nc2c(OC)c(OC)ccc12`: the Potency entry is “inactive”.

Take `CC(C)OC(=O)c1ccccc1`: the Potency entry is “inactive”.

On to `O=C(C[C@@H]1CC=CCCC(=O)O[C@H](c2ccccc2)CNC1=O)NCc1ccc(Cl)cc1`, for which the Potency entry was “inactive”.

For the compound `COc1cccc(OC)c1C(=O)O`, the Potency result is “inactive”.

As for `CC1C2CC(CC2C2CCCC(O)C2)C1(C)C` (stereo not given), the Potency result was “inactive”.

Turning to `C[C@@H]1O[C@@H](OC2C(O)C(OCCc3ccc(O)c(O)c3)OC(CO)C2OC(=O)/C=C/c2ccc(O)c(O)c2)[C@H](O)[C@H](O)[C@H]1O` (stereo not given in full), the Potency result is “inactive”.

For the compound `COc1cc(C/C=C\c2ccccc2)c(OC)cc1O`, the Potency entry was “inactive”.

As for `COC(=O)c1ccccc1OC`, the Potency entry is “inactive”.

As for `CC(C)=CCC[C@](C)(O)C1CC[C@]2(C)C1[C@H](O)CC1[C@@]3(C)CC[C@H](O[C@@H]4O[C@H](CO)[C@@H](O)[C@H](O)[C@H]4O[C@@H]4O[C@H](CO)[C@@H](O)[C@H](O)[C@H]4O)C(C)(C)C3CC[C@]12C` (stereo not given in full), the Potency result was “inactive”.

In the case of `COC(=O)c1ccc(N2CC3CNC(=O)C2(C(=O)OC)N3C)cc1` (stereo not given), the Potency entry is “inactive”.

For `CC/C=C\CCOC(=O)CCCCC`, the Potency entry was “inactive”.

Regarding `CC(=O)O[C@@]1(C)C[C@@H](O)[C@]2(O)C=CO[C@@H](O[C@@H]3O[C@H](CO)[C@@H](O)[C@H](O)[C@H]3O)[C@@H]21`, the Potency result was “inactive”.

With `C=C1C[C@H](O)[C@@H]2[C@H](OC(=O)[C@H]2C)[C@H]2[C@H](C)[C@@H](O)C[C@@H]12`, the Potency result is “inactive”.

`CNCCO`: the Potency result is “inactive”.

With `O=C(OCC1OC(Oc2ccc(O)cc2)C(O)C(O)C1O)c1ccccc1` (stereo not given), the Potency result is “inactive”.

Take `COc1ccc(C(=O)OC2CC3CC[C@H](C2)N3C(C)=O)cc1OC` (stereo not given in full): the Potency result was “inactive”.

For `COc1cc2c(=O)c(-c3ccc(O)cc3)coc2cc1OC1OC(CO)C(O)C(O)C1O` (stereo not given), the Potency result is “inactive”.

Consider `CCCC(=O)OC`, for which the Potency entry was “inactive”.

For `CCOC(=O)c1c(C)nc(C)c(C(=O)OCC)c1-c1ccccc1`, the Potency entry was “inactive”.

For `CCOC(=O)[C@H](CCc1ccccc1)N[C@@H](C)C(=O)N1CCCC1C(=O)O` (stereo not given in full), the Potency result was “inactive”.

Another experiment has as its target Nucleoprotein (Lymphocytic choriomeningitis virus (strain Armstrong)) (UniProt P09992). The experiment can be described thus: qHTS for Inhibitors of the Functional Ribonucleoprotein Complex (vRNP) of Lymphocytic Choriomeningitis Arenaviruses (LCMV): LCMV Primary Screen - GLuc reporter signal (AID 1347086). Note: nearly all actives have a fitted effect of over 70% in size. The conditions noted are these: LCMV minigenome vRNP cell assay, Gaussia luciferase reporter; series mostly up to 57.5 µM.
For the compound `CCN(CC)CCNC(=O)c1c(C)[nH]c(C=C2C(=O)Nc3ccc(F)cc32)c1C`, the Potency is 44.4 µM (active).

With `CC[C@H](C)/C=C(C)/C=C/C1=CC2=CC(=O)[C@]3(C)OC(=O)[C@@H](C(C)=O)[C@@H]3C2=CO1`, the Potency entry was “inactive”.

In the case of `C/C=C/C=C/CO`, the Potency entry was “inactive”.

Turning to `CC1CCC[C@H](O)CCCCCc2cc(O)cc(O)c2C(=O)O1` (stereo not given in full), the Potency result is “inactive”.

Regarding `CCCC1CCC(=O)O1` (stereo not given), the Potency result was “inactive”.

Consider `C=C(C)[C@]12C[C@@H](C)[C@@]34O[C@](Cc5ccccc5)(O[C@@H]1[C@@H]3C=C(COC(=O)Cc1ccc(O)c(OC)c1)C[C@]1(O)C(=O)C(C)=C[C@@H]41)O2`, for which the Potency entry is “inactive”.

Turning to `CCCCC[C@H](O)/C=C/C=C/C/C=C\CCCC(=O)O`, the activity change, negative = inhibition was 8.09% [at 0.757 µM] (inactive).

On to `COc1cc2c(cc1O)C(Cc1ccc(O)cc1)NCC2` (stereo not given), for which the Potency result is “inactive”.

As to `COC(=O)c1ccc2c(c1O)C(=O)c1ccccc1C2=O`, the Potency result was “inactive”.

Consider `C/C=C(/C)C(=O)O[C@@H]([C@H](O)c1cc2ccc(=O)oc2cc1OC)C(C)(C)O[C@@H]1O[C@H](CO)[C@@H](O)[C@H](O)[C@H]1O`, for which the Potency entry was “inactive”.

For the compound `CC(C)C1Oc2cc3oc(=O)ccc3cc2C1=O` (stereo not given), the Potency entry was “inactive”.

Turning to `CC1=CCC2C(C1)C2(C)C` (stereo not given), the Potency entry is “inactive”.

Take `COc1ccc([C@@]23Oc4cc(OC)cc(OC)c4[C@]2(O)[C@H](O)[C@H](C(=O)N(C)C)[C@H]3c2ccccc2)cc1`: the Potency entry was “inactive”.

As for `Cc1c(-c2cccc3c(CCCOc4cccc5ccccc45)c(C(=O)O)n(Cc4cccnc4)c23)c(COc2ccc(N3CCN([S+](=O)([O-])N(C)C)CC3)cc2)nn1C`, the Potency result is “inactive”.

As to `C=C(C=O)C[C@@H]1C[C@H](O)C2OC3C[C@]4(C)OC5/C=C\CC6OC7C(CC=CCC6OC5CCCC4OC3CC2O1)OC1CC2OC3CC(=O)OC3C[C@@H](C)C[C@@]2(C)OC1C[C@@H]7C` (stereo not given in full), the Potency entry is “inactive”.

Regarding `CC1(C)CCC[C@@](C)([C@H]2CC[C@]3(C)[C@@H]2[C@H](O)C[C@@H]2[C@@]4(C)CC[C@H](O)C(C)(C)[C@@H]4CC[C@]23C)O1`, the Potency entry was “inactive”.

As for `COc1c(C)c2c(c(O)c1CC=C(C)CCC(=O)O)C(=O)OC2`, the Potency was 7.69 µM (active).

As to `COc1cc2c(cc1CC=C(C)C)C(=O)C[C@@H](c1ccc(O)cc1)O2`, the Potency result was “inactive”.

Turning to `NCCC(=O)O`, the Potency result is “inactive”.

Turning to `Cc1cnnc2ccccc12`, the Potency result was “inactive”.

As to `CCOc1c2ccoc2nc2c(OC)c(OC)ccc12`, the Potency entry was “inactive”.

Regarding `CC(C)OC(=O)c1ccccc1`, the Potency entry was “inactive”.

With `O=C(C[C@@H]1CC=CCCC(=O)O[C@H](c2ccccc2)CNC1=O)NCc1ccc(Cl)cc1`, the Potency entry was “inactive”.

As for `COc1cccc(OC)c1C(=O)O`, the Potency result was “inactive”.

Turning to `CC1C2CC(CC2C2CCCC(O)C2)C1(C)C` (stereo not given), the Potency result is “inactive”.

For `C[C@@H]1O[C@@H](OC2C(O)C(OCCc3ccc(O)c(O)c3)OC(CO)C2OC(=O)/C=C/c2ccc(O)c(O)c2)[C@H](O)[C@H](O)[C@H]1O` (stereo not given in full), the Potency entry is “inactive”.

For `COc1cc(C/C=C\c2ccccc2)c(OC)cc1O`, the Potency result is “inactive”.

As to `COC(=O)c1ccccc1OC`, the Potency entry was “inactive”.

For the compound `CC(C)=CCC[C@](C)(O)C1CC[C@]2(C)C1[C@H](O)CC1[C@@]3(C)CC[C@H](O[C@@H]4O[C@H](CO)[C@@H](O)[C@H](O)[C@H]4O[C@@H]4O[C@H](CO)[C@@H](O)[C@H](O)[C@H]4O)C(C)(C)C3CC[C@]12C` (stereo not given in full), the Potency result was “inactive”.

Take `COC(=O)c1ccc(N2CC3CNC(=O)C2(C(=O)OC)N3C)cc1` (stereo not given): the Potency entry is “inactive”.

Regarding `CC/C=C\CCOC(=O)CCCCC`, the Potency entry is “inactive”.

On to `CC(=O)O[C@@]1(C)C[C@@H](O)[C@]2(O)C=CO[C@@H](O[C@@H]3O[C@H](CO)[C@@H](O)[C@H](O)[C@H]3O)[C@@H]21`, for which the Potency entry was “inactive”.

`C=C1C[C@H](O)[C@@H]2[C@H](OC(=O)[C@H]2C)[C@H]2[C@H](C)[C@@H](O)C[C@@H]12`: the Potency result was “inactive”.

Take `CNCCO`: the Potency result is “inactive”.

Regarding `O=C(OCC1OC(Oc2ccc(O)cc2)C(O)C(O)C1O)c1ccccc1` (stereo not given), the Potency result was “inactive”.

With `COc1ccc(C(=O)OC2CC3CC[C@H](C2)N3C(C)=O)cc1OC` (stereo not given in full), the Potency entry is “inactive”.

Take `COc1cc2c(=O)c(-c3ccc(O)cc3)coc2cc1OC1OC(CO)C(O)C(O)C1O` (stereo not given): the Potency result is “inactive”.

On to `CCCC(=O)OC`, for which the Potency result is “inactive”.

Consider `CCOC(=O)c1c(C)nc(C)c(C(=O)OCC)c1-c1ccccc1`, for which the Potency entry is “inactive”.

Regarding `CCOC(=O)[C@H](CCc1ccccc1)N[C@@H](C)C(=O)N1CCCC1C(=O)O` (stereo not given in full), the Potency entry is “inactive”.

For the origin of these results see PubChem BioAssay (NCATS).
